Results taken from PubChem BioAssay.
The source made the active and inactive calls.

What was measured:
[1] = test system: Plasmodium falciparum Sir2 (PF13_0152, Sir2A); test: Plasmodium falciparum Sir2A binding compounds – biochemical, small-molecule microarray, 635 nm fluorescence, primary screen (AID 1098); settings: fluorescence 635 nm, higher = more signal;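 note: score merges spot fluorescence intensity with its signal-to-noise ratio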
[2] = probe aDKK1 binding to arrayed compounds – biochemical, biotinylated probe, 635/667 nm fluorescence, primary screen (AID 1099); settings: small-molecule microarray, higher = more signal;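 note: score merges 667nm spot fluorescence with signal to noise across triplicate slides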
[3] = probe aCHRDL2 binding to arrayed compounds – biochemical, biotinylated probe, 635/667 nm fluorescence, primary screen (AID 1100); settings: small-molecule microarray, higher = more signal
[4] = change in splice reporter luminescence, either direction, cell-based, HEK293, spliceosome inhibition project, primary screen (AID 1101); settings: HEK293 splicing luciferase reporter, 24 h, higher = more signal, called active from +8 up or from −8 down;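 note: HEK293 cells carrying a splicing-competent luciferase reporter gene; test concentration not given here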
[5] = molecular target: Fibroblast growth factor 10 (Homo sapiens) (UniProt O15520); test: compounds binding fibroblast growth factor 10 – biochemical, small-molecule microarray, 635 nm fluorescence, primary screen (AID 1102); settings: FGF10 binding, fluorescence 635 nm, higher = more signal
[6] = test system: glycogen synthase kinase-3 (GSK3A per assay name; protocol says GSK3B); test: compounds binding glycogen synthase kinase-3 – biochemical, small-molecule microarray, 635 nm fluorescence, GSK3A, primary screen (AID 1103); settings: fluorescence 635 nm, higher = more signal; note: the record names both GSK3A and GSK3B
[7] = molecular target: Epidermal growth factor receptor (Homo sapiens) (UniProt P00533); test: compounds binding epidermal growth factor receptor – biochemical, small-molecule microarray, 635 nm fluorescence, primary screen (AID 1104); settings: EGFR binding, higher = more signal;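 note: score merges 667 nm emission intensity with spot signal to noise over triplicate slides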
[8] = molecular target: Follistatin-related protein 3 (Homo sapiens) (UniProt O95633); test: compounds binding follistatin-related protein 3 – biochemical, small-molecule microarray, 635 nm fluorescence, primary screen (AID 1105); settings: FSTL3 binding, higher = more signal;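 note: score merges emission near 667 nm and signal to noise per printed spot across three slides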
[9] = molecular target: Dickkopf-related protein 1 (Homo sapiens) (UniProt O94907); test: small molecules binding DKK1 protein – biochemical, small-molecule microarray, 635 nm fluorescence scan, primary screen (AID 1106); settings: higher = more signal;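 note: score merges emission near 667 nm with signal to noise over three replicate slides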
[10] = test system: Inhibin beta A chain (activin A); test: small molecules binding activin A – biochemical, small-molecule microarray, 635 nm fluorescence scan, primary screen (AID 1107); settings: INHBA, higher = more signal;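 note: mouse activin A protein probed at 4.33 µg/mL on printed slides; score merges bound-protein fluorescence near 667 nm with spot signal-to-noise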
[11] = test system: Human papillomavirus type 1a protein E7 (residues 44-93); test: small molecules binding HPV E7 44-93 – biochemical, small-molecule microarray, residues 44-93, 635 nm fluorescence, primary screen (AID 1108); settings: fluorescence 635 nm, higher = more signal;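 note: E7 fragment applied at 1 µg/mL in TBST for 1 h at 4 C; score combines spot fluorescence with its signal to noise ratio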
[12] = hepatitis C replication reporter changes, two-sided – Huh7 cells, luciferase reporter, HCV replication inhibitor project, primary screen (AID 1109); settings: Huh7 HCV replicon luciferase reporter, 48 h; higher = more signal;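 note: huh7 hepatoma cells harbouring a luciferase neomycin HCV replicon reporter; luciferase luminescence as measure of HCV replicon replication; test concentration not given here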
[13] = molecular target: Left-right determination factor 2 (Homo sapiens) (UniProt O00292); test: small molecules binding LEFTY2 protein – biochemical, small-molecule microarray, 635 nm fluorescence scan, primary screen (AID 1110); settings: higher = more signal
[14] = molecular target: Calmodulin-1 (Homo sapiens) (UniProt P0DP23); test: small molecules binding calmodulin-1 with EGTA – biochemical, small-molecule microarray, Cy5-labelled CALM1, profiling panel (AID 1111); settings: Cy5-CALM1 binding fluorescence, higher = more signal;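 note: labelled calmodulin applied in Tris saline Tween buffer holding calcium plus EGTA and DTT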
[15] = molecular target: Calmodulin-1 (Homo sapiens) (UniProt P0DP23); test: small molecules binding Ca-loaded calmodulin-1 – biochemical, small-molecule microarray, Cy5-labelled CALM1, plus calcium, artefact control for SMM control-protein annotation, profiling panel (AID 1112); settings: Cy5-CALM1 binding fluorescence, higher = more signal;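 note: score merges spot fluorescence with signal to noise from triplicate slides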
[16] = probe aWnt5a binding to arrayed compounds – biochemical, biotinylated probe, 635/667 nm fluorescence, primary screen (AID 1113); settings: small-molecule microarray, higher = more signal;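 note: score merges 667 nm fluorescence intensity with signal-to-noise per printed feature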
[17] = probe aShh binding to arrayed compounds – biochemical, biotinylated probe, 635/667 nm fluorescence, primary screen (AID 1114); settings: small-molecule microarray, higher = more signal;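 note: probe is biotin-labelled aShh protein from a stem cell growth factor screen; measures binding of labelled protein to compounds printed on the slide; score merges feature fluorescence at 667 nm with signal-to-noise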
[18] = probe aNog binding to arrayed compounds – biochemical, biotinylated probe, 635/667 nm fluorescence, primary screen (AID 1115); settings: small-molecule microarray, higher = more signal;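 note: probe is biotinylated aNog protein used at 0.15 µg/mL for 1 h at 4 C; z-score combines 667 nm fluorescence of each spot with its signal to noise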
[19] = molecular target: Torsin-1A-interacting protein 1 (Homo sapiens) (UniProt Q5JTV8); test: compound microarray binding of lysate hLAP1 – cell lysate, small-molecule microarray, COS7 lysate, 635/667 nm fluorescence, primary screen (AID 1116); settings: 635 nm fluorescence, higher = more signal
[20] = molecular target: Alpha-bungarotoxin (Bungarus multicinctus) (UniProt P60615); test: compounds binding labelled alpha-BTX control protein – biochemical, small-molecule microarray, Alexa647 label, 635/667 nm fluorescence, artefact control for SMM control protein annotation, profiling panel (AID 1117); settings: alpha-BTX-A647 binding fluorescence, higher = more signal
Alpha-bungarotoxin (Bungarus multicinctus), sequence (P60615 whole entry, looked up): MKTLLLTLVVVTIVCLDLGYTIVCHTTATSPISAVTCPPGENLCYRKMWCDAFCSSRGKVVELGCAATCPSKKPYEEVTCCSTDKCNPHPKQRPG

Follistatin-related protein 3 (Homo sapiens), sequence (O95633 whole entry, looked up): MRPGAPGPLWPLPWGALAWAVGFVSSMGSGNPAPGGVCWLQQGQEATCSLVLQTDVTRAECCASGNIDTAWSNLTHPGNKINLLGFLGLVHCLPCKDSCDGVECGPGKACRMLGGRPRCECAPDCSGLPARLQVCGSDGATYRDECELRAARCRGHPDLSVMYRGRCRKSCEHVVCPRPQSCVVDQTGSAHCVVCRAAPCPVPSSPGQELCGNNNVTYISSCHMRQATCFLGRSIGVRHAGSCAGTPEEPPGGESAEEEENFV
Epidermal growth factor receptor (Homo sapiens), sequence (P00533 whole entry, looked up): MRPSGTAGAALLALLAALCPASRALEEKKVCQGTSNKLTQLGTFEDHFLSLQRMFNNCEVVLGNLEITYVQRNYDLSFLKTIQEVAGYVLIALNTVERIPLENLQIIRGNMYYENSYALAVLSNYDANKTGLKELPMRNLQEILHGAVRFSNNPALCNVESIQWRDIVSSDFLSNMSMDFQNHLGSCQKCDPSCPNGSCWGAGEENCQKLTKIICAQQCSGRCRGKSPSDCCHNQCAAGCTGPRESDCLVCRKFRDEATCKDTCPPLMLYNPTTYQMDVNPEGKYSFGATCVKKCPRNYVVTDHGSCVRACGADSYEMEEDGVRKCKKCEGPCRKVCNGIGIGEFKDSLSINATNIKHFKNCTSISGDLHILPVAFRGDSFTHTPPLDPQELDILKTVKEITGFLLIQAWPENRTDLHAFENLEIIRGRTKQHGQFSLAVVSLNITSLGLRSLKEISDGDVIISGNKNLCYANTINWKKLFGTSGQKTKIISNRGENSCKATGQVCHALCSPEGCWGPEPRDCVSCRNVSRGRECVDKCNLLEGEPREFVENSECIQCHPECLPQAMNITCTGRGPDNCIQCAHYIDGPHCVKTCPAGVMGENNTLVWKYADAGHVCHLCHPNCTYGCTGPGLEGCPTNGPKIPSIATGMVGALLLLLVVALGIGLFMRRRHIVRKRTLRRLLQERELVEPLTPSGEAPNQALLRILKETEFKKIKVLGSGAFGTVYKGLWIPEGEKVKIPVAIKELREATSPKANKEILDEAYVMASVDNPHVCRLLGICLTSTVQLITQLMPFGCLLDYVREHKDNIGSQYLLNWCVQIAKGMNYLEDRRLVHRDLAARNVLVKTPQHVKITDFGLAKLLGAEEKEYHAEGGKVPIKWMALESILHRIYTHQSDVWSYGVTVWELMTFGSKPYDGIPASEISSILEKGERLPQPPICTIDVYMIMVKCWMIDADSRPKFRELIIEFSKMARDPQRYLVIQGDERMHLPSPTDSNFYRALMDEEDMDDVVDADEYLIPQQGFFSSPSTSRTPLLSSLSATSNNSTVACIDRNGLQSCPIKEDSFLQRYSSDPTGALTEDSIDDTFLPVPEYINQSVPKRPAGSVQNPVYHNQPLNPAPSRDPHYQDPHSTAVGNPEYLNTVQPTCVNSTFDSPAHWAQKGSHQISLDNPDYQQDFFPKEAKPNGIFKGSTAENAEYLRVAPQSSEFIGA
Dickkopf-related protein 1 (Homo sapiens), sequence (O94907 whole entry, looked up): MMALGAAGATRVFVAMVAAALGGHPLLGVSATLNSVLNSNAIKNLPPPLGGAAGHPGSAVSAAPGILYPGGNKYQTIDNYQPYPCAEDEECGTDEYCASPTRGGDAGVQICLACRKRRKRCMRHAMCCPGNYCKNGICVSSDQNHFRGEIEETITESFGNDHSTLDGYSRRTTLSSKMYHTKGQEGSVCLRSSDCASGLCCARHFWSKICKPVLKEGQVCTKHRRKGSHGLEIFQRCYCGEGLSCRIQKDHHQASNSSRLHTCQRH
Torsin-1A-interacting protein 1 (Homo sapiens), sequence (Q5JTV8 whole entry, looked up): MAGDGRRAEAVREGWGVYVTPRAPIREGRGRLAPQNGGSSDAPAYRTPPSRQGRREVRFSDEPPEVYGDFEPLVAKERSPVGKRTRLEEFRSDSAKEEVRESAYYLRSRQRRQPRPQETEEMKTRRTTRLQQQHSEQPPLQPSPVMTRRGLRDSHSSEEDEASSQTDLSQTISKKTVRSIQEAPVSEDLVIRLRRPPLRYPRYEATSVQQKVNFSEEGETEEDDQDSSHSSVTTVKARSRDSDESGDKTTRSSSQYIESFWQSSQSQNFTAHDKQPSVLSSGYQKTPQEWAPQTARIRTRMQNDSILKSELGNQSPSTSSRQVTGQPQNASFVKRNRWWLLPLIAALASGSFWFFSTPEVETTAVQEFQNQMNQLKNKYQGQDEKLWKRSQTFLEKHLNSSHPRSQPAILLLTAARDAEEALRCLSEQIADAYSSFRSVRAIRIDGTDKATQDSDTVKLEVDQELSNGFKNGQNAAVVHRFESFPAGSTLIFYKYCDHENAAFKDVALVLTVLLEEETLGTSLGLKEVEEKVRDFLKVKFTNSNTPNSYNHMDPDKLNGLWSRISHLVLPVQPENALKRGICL
Fibroblast growth factor 10 (Homo sapiens), sequence (O15520 whole entry, looked up): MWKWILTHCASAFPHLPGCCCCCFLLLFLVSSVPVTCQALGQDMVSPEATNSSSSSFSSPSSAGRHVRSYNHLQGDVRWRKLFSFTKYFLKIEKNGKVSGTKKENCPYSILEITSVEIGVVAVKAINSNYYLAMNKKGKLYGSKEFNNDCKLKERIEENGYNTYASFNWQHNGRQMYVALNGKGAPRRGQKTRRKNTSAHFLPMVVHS
Left-right determination factor 2 (Homo sapiens), sequence (O00292 whole entry, looked up): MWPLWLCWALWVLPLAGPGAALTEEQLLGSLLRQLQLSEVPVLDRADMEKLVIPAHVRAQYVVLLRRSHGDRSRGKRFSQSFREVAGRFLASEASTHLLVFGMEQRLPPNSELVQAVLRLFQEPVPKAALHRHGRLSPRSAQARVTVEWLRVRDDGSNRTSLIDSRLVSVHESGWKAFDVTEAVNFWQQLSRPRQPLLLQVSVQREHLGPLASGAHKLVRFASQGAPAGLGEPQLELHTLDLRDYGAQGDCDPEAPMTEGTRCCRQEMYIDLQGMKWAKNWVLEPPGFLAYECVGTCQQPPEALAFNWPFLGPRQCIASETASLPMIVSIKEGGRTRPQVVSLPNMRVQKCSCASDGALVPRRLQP

Structure (SMILES) | composite z-score [1] | composite z-score [2] | composite z-score [3] | z-score [4] | composite z-score [5] | composite z-score [6] | composite z-score [7] | composite z-score [8] | composite z-score [9] | composite z-score [10] | composite z-score [11] | z-score [12] | composite z-score [13] | composite z-score [14] | composite z-score [15] | composite z-score [16] | composite z-score [17] | composite z-score [18] | composite z-score [19] | composite z-score [20]
CN1C(=O)[C@@]2(Cc3ccccc3)N=C(c3ccc(OCCCO)cc3)O[C@H]2c2ccccc21 | 0.318 | 0.428 | 1.02 | -0.528 (inactive) | 1.3 | 1.32 | 0.261 | 1.11 | 0.191 | 1.16 | 1.3 | -2.57 | 0.879 | 0.329 | 0.458 | -0.0495 | 0.0372 | 1.26 | 0.344 | 0.846
CC(C)C[C@@H]1NC(=O)[C@@H]2C[C@H](C(=O)NCCCCCC[N+](C)(C)C)[C@H](c3cccc(OCCO)c3)N2C1=O | 1.78 | -0.294 | 0.512 | -0.261 (inactive) | 0.225 | 0.221 | -0.138 | -0.168 | 0.449 | 0.327 | 1.31 | -0.926 | -0.184 | -0.105 | -0.744 | -0.156 | -0.0234 | -0.249 | 0.369 | 0.446
CCCCCCCCCCC(O)C1C=CC2C(=O)N(C)C(=O)C2N1Nc1cc(OC)c(OC)c(OC)c1 (stereo not given) | 1.05 | 0.571 | 0.858 | 0.271 (inactive) | -0.471 | -1.29 | -0.637 | -1.29 | -0.939 | 1.18 | -0.298 | -2.01 | -1.11 | 1.82 | 1.39 | -0.0529 | -0.0398 | 0.837 | -0.232 | 0.229
C=C(CCCC)C(=O)CC[C@@H](OC(=O)c1cccnc1)c1ccc(OCCO)cc1 | 1.25 | -0.191 | -0.266 | 2.51 (inactive) | 1.67 | 0.704 | 0.298 | 1.39 | 0.714 | 0.982 | 0.849 | -2.35 | 0.249 | -0.588 | -0.684 | -0.0161 | -0.243 | -0.374 | 0.903 | 0.172
O=C1C2C=CC(C(O)c3ccc4c(c3)OCO4)N(Nc3ccccc3)C2C(=O)N1c1ccccc1 (stereo not given) | 1.41 | 0.45 | 1.09 | 0.243 (inactive) | 0.781 | -0.157 | -0.0637 | 0.71 | -0.541 | 0.477 | 1.36 | -0.631 | -0.127 | 1.36 | 0.174 | -0.0286 | -0.0904 | 1.69 | 0.722 | 1.05
COC(=O)C(CC#Cc1ccc2c(c1)[C@]1(C(=O)N2)[C@H](c2ccc(O)cc2)N2[C@H](c3ccccc3)[C@H](c3ccccc3)OC(=O)[C@H]2[C@@H]1C(=O)N1CCCCCCC1)C(=O)OC | 1.48 | 2.23 | 1.22 | -0.83 (inactive) | 0.869 | 1.32 | 0.765 | 1.54 | 1.22 | 1.77 | 1.36 | -1.69 | 0.65 | 2.75 | 1.64 | 0.593 | 1.03 | 2.58 | 3.87 | 2.18
CO[C@H]1O[C@H](CO)[C@@H](OC(=O)Nc2ccc(C#N)cc2)[C@@H]2OC(=O)[C@H](Cc3cccc(Br)c3)C/C=C/C[C@@H](Cc3cccc(Br)c3)C(=O)O[C@@H]12 | 0.717 | 0.617 | 0.534 | 1.5 (inactive) | 0.788 | -0.037 | 0.223 | 0.707 | 0.336 | -0.247 | 1.02 | -3.4 | 0.721 | 0.211 | -0.121 | -0.104 | 0.326 | 0.886 | 0.318 | 0.764
C=CCNC(=O)[C@@H]1[C@H]2C(=O)O[C@H](c3ccccc3)[C@H](c3ccccc3)N2[C@H](c2ccc(O)cc2)[C@@]12C(=O)N(C(=O)OCCOC)c1ccc(C#CCCO)cc12 | 1.25 | 0.373 | 0.42 | -0.591 (inactive) | 1.37 | 1.04 | 0.683 | 1.12 | 0.921 | 0.616 | -0.472 | -0.118 | 0.863 | 0.355 | 0.349 | -0.0276 | -0.0011 | 0.565 | 0.394 | 2.29
